In PubChem BioAssay (Tox21):
Several values for one entry are separate records, joined by “and”; a condition that tells them apart may be missing. Identical values can stand only once. Records with an inconclusive call do not appear. Entries that show only a call come without a potency. Some compounds were tested as several samples or in several runs, with calls that do not always agree. Activity calls are given as the source filed them. Unless noted, calls come from the whole dose curve.

Key:
[1] = Nuclear factor erythroid 2-related factor 2/antioxidant responsive element (Nrf2/ARE) small molecule agonists: luciferase reporter gene qHTS assay in human keratinocytes (AID 1919969); note: nearly all actives have a fitted effect of over 35% in size; note: potency is the fitted concentration of half-maximal effect
[2] = target: Gonadotropin-releasing hormone receptor (Homo sapiens) (UniProt P30968); assay: Human gonadotropin-releasing hormone receptor (GnRHR) small molecule agonists, calcium flux assay in GnRHR-HEK293 cells (AID 1920063); note: nearly all actives have a fitted effect of over 35% in size; note: potency is the fitted concentration of half-maximal effect
Chain of Gonadotropin-releasing hormone receptor (Homo sapiens) (P30968 whole entry, looked up): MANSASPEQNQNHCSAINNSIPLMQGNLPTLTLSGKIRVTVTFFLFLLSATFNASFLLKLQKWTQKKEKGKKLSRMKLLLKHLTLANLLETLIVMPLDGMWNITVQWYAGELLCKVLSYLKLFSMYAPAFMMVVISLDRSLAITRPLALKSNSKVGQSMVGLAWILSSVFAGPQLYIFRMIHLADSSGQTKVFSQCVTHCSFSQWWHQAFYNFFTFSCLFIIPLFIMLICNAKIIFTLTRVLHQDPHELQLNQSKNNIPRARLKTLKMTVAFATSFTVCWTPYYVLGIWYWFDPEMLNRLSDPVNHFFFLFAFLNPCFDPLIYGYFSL
Summary of the method: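 Agonist mode: compounds at 15 concentrations, in triplicate, went onto calcium dye-loaded GnRHR-HEK293 cells. Intracellular calcium was then followed as 480/540 nm fluorescence at 1 s intervals over 3 min.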

[3] = target: KiSS-1 receptor (Homo sapiens) (UniProt Q969F8); assay: Human kisspeptin (KISS1R) small molecule agonists, calcium flux assay in KISS1R-HEK293 cells (AID 1920064; active = well fitted activation curve with a large enough effect in the repeat runs)
Chain of KiSS-1 receptor (Homo sapiens) (Q969F8 whole entry, looked up): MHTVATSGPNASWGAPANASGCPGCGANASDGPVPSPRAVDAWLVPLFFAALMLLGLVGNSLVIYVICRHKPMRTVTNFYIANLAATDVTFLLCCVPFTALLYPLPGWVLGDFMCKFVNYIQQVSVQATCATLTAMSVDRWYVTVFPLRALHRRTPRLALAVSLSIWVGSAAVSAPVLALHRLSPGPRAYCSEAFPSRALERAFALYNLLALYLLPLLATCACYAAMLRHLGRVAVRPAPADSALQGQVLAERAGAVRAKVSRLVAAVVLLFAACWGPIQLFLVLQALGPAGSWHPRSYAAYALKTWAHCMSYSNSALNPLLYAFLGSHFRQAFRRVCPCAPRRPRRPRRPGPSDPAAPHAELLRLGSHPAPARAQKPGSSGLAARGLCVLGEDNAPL
Summary of the method: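 Agonist mode: intracellular calcium rise tracked at 1 s intervals over 3 min (480/540 nm) immediately after compound addition to dye-loaded KISS1R-HEK293 stable cells. Each compound tested at 15 concentrations in triplicate.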

[4] = G protein-coupled receptor (GPCR) small molecule agonists, calcium flux assay: HEK293 wild type cell line counter screen (AID 1920065)
Summary of the method: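 Calcium flux counter screen: compound added in agonist mode at 15 concentrations in triplicate to dye-loaded parental HEK293 cells. Fluorescence (480/540) read kinetically for 3 min; ATP served as positive control.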

[5] = p53 small molecule agonists, cell-based qHTS assay with human liver microsomes (AID 1963577);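 note: p53 response element beta-lactamase reporter cells with liver microsomes plus NADPH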
Summary of the method: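 16 h, 37 C exposure of p53RE-bla cells to compounds with human liver microsomes and NADPH (0.5 mg/mL final each); detection via LiveBLAzer mixture, 2 h dark at room temperature.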

[6] = p53 small molecule agonists, cell-based qHTS assay with rat liver microsomes (AID 1963578)
Summary of the method: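 With rat liver microsomes and NADPH present (0.5 mg/mL final each), p53RE-bla cells are treated with compound for 16 h at 37 C. LiveBLAzer detection mixture is then applied for 2 h at room temperature in the dark.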

[7] = p53 small molecule agonists, cell-based qHTS assay with human liver microsomes: qHTS cell viability counter screen (AID 1963579); note: nearly all actives have a fitted effect of over 45% in size; note: potency is the fitted concentration of half-maximal effect
Summary of the method: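 In this multiplexed counter screen, the reporter plates were subsequently treated with CellTiter-Glo so that cell viability, reflected by luminescence, could be recorded for p53RE-bla cells dosed 16 h with compounds under microsomal activation (HLM and NADPH).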

[8] = p53 small molecule agonists, cell-based qHTS assay with rat liver microsomes: qHTS cell viability counter screen (AID 1963580); note: nearly all actives have a fitted effect of over 45% in size; note: potency is the fitted concentration of half-maximal effect
Summary of the method: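 After the beta-lactamase ratio was read, CellTiter-Glo was added to the same wells and luminescence measured at 30 min; cells had been treated 16 h at 37 C with compounds, rat liver microsomes and NADPH (0.5 mg/mL final each).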

[9] = p53 small molecule agonists, cell-based qHTS assay: qHTS cell viability counter screen (AID 1963581); note: nearly all actives have a fitted effect of over 45% in size; note: potency is the fitted concentration of half-maximal effect
Summary of the method: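 Counter screen read by CellTiter-Glo luminescence (ATP content, 30 min at room temperature), run in the same wells as the beta-lactamase reporter read. HCT-116 p53RE-bla cells saw compounds for 16 h at 37 C.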

[10] = target: Beta-2 adrenergic receptor (Homo sapiens) (UniProt P07550); assay: Adrenergic beta2 receptor (ADRB2) small molecule antagonists, cell-based qHTS assay (AID 1963592); note: nearly all actives have a fitted effect of over 50% in size; note: potency is the fitted concentration of half-maximal effect
Chain of Beta-2 adrenergic receptor (Homo sapiens) (P07550 whole entry, looked up): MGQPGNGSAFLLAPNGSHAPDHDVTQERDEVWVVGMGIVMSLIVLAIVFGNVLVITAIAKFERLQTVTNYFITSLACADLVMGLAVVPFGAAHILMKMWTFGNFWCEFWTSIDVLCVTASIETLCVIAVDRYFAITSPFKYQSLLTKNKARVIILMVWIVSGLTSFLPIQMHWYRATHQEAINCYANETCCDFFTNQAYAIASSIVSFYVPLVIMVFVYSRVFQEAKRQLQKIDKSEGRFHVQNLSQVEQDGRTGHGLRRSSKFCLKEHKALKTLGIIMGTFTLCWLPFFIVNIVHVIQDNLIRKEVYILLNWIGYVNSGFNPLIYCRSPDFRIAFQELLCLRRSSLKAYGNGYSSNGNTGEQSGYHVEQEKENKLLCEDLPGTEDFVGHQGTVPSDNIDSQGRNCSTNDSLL
Summary of the method: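 Assay format: CHO-ADRB2 cells, 18-20hr seeding at 37C/5% CO2, then compound plus 1nM isoproterenol agonist mix for 0.5hr RT. Homogeneous time-resolved fluorescence cAMP detection after 1hr, expressed as 665/615 nm ratio.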

[11] = target: Beta-2 adrenergic receptor (Homo sapiens) (UniProt P07550); assay: Adrenergic beta2 receptor (ADRB2) small molecule agonists, cell-based qHTS assay (AID 1963593);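 note: CHO cells stably overexpressing human ADRB2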
Summary of the method: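 CHO cells stably over-expressing ADRB2 were plated overnight at 37C, then dosed with compounds plus a stimulation mix containing 100uM IBMX and 25uM Ro-20-1724 for 0.5hr at room temperature. cAMP was measured by HTRF competition, 1hr.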

[12] = target: D(2) dopamine receptor (Homo sapiens) (UniProt P14416); assay: Dopamine D2 receptor (DRD2) small molecule agonists, cell-based qHTS assay (AID 1963594); note: nearly all actives have a fitted effect of over 35% in size; note: potency is the fitted concentration of half-maximal effect
Chain of D(2) dopamine receptor (Homo sapiens) (P14416 whole entry, looked up): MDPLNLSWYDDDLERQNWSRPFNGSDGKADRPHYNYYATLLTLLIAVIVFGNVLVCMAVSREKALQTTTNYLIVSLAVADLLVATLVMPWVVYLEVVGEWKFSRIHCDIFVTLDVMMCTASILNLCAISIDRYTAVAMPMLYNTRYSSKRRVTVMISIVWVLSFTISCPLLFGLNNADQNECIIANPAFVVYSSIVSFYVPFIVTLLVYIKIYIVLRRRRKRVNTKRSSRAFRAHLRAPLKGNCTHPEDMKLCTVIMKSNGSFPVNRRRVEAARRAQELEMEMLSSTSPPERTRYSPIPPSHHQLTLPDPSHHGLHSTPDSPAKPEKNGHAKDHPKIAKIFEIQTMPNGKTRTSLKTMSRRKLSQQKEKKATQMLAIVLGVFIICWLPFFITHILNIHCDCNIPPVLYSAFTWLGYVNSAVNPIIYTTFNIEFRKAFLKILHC
Summary of the method: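 HEK293 cells stably expressing human DRD2, pre-treated with PDE inhibitor Ro20-1724 (0.1 mM final) and compound 10 min at room temperature, then stimulated with NKH477 (200nM […]) for 30 min. cAMP read by HTRF (665/620 nm).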

[13] = target: D(2) dopamine receptor (Homo sapiens) (UniProt P14416); assay: Dopamine D2 receptor (DRD2) small molecule antagonists, cell-based qHTS assay (AID 1963595; active = well fitted inhibition curve with a large enough effect in the signal ratio in the repeat runs, with a control signal flat; the % refers to the signal ratio; note: potency is the fitted concentration of half-maximal effect)
Summary of the method: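 DRD2-HEK293; 0.1 mM Ro20-1724; cpd 10 min RT; NKH477 200 nM + quinpirole 12 nM, 30 min RT; HTRF cAMP (cAMP-d2/anti-cAMP cryptate), 665/620 nm ratio after 1 h.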

[14] = p53 small molecule agonists, cell-based qHTS assay (AID 1963582; active = well fitted activation curve with a large enough effect in the signal ratio in the repeat runs, not every such curve was filed as active; the % refers to the signal ratio; note: potency is the fitted concentration of half-maximal effect)
Summary of the method: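 Read-out is beta-lactamase FRET fluorescence after 2 h at room temperature with LiveBLAzer B/G substrate. p53 response element-bla cells were treated 16 h at 37 C with compounds in DMSO, added 5 h after seeding.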

[15] = cAMP Responsive Elements (CRE) small molecule agonists, cell-based qHTS assay (AID 1963590)
Summary of the method: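 Agonist mode: compound added to CRE-bla HEK 293T cells (2,000/well, 18 h after plating) for 3 h at 37 C/5% CO2. Reporter activity detected via FRET beta-lactamase substrate, 2 h room-temperature loading.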

[16] = target: 5-hydroxytryptamine receptor 2A (Homo sapiens) (UniProt P28223); assay: 5-hydroxytryptamine receptor 2A (HTR2A) small molecule antagonists, cell-based qHTS assay (AID 1963586); note: nearly all actives have a fitted effect of over 45% in size; note: potency is the fitted concentration of half-maximal effect
Chain of 5-hydroxytryptamine receptor 2A (Homo sapiens) (P28223 whole entry, looked up): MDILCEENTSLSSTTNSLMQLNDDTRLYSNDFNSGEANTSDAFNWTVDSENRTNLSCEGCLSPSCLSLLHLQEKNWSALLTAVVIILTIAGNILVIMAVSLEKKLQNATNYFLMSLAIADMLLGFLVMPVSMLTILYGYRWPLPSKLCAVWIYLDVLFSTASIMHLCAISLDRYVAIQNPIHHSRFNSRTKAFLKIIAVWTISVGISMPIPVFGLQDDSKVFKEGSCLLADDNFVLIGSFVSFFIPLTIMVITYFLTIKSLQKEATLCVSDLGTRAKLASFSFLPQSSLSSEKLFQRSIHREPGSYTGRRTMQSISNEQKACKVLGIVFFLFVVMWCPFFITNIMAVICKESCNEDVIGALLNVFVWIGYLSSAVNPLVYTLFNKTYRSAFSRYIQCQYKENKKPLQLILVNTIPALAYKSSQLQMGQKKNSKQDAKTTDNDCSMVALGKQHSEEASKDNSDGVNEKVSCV
Summary of the method: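 CHO cells stably expressing human HTR2A were plated for 18 h at 37 C, then loaded with calcium dye for 1 h. Compounds were preincubated 5 min at room temperature before DOI (4 nM solution) was added. Kinetic fluorescence was read for 3 min.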

[17] = target: 5-hydroxytryptamine receptor 2A (Homo sapiens) (UniProt P28223); assay: 5-hydroxytryptamine receptor 2A (HTR2A) small molecule agonists, cell-based qHTS assay (AID 1963587); note: nearly all actives have a fitted effect of over 30% in size; note: potency is the fitted concentration of half-maximal effect
Summary of the method: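 CHO cells stably expressing human HTR2A, plated 18 h, loaded with calcium dye 1 h at 37 C. Agonist mode: compounds added and intracellular calcium fluorescence recorded kinetically for 2 min at 1 sec intervals.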

[18] = target: Muscarinic acetylcholine receptor M1 (Homo sapiens) (UniProt P11229); assay: Cholinergic receptor muscarinic 1 (CHRM1) small molecule agonists, cell-based qHTS assay (AID 1963589); note: nearly all actives have a fitted effect of over 35% in size; note: potency is the fitted concentration of half-maximal effect
Chain of Muscarinic acetylcholine receptor M1 (Homo sapiens) (P11229 whole entry, looked up): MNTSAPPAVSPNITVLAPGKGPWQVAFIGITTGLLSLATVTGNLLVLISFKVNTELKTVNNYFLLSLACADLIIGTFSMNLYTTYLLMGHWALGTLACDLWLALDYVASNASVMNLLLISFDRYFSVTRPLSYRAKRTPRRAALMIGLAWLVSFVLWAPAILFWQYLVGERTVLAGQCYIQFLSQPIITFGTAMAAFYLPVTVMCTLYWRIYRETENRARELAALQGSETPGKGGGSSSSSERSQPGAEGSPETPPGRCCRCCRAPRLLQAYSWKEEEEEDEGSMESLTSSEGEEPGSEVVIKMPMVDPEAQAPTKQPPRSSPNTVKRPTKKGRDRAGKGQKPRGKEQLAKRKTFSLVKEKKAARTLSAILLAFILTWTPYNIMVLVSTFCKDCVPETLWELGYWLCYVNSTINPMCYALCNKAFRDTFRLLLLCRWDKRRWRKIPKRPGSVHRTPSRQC
Summary of the method: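 Agonist-mode calcium-flux screen: compounds at 15 concentrations, three independent runs, were pin-transferred onto dye-loaded human CHRM1-CHO cells. Fluorescence was then recorded kinetically every second over minutes.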

[19] = cAMP Responsive Elements (CRE) small molecule antagonists, cell-based qHTS assay (AID 1963591; active = well fitted inhibition curve with a large enough effect in the signal ratio in the repeat runs, not every such curve was filed as active; the % refers to the signal ratio)
Summary of the method: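 Antagonist mode: compounds are added alongside the adenylyl cyclase activator NKH477 (0.25 uM final) to CRE-bla HEK293T cells for 3 h. LiveBLAzer FRET substrate, 2 h at room temperature, reports bla expression.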

[20] = target: Muscarinic acetylcholine receptor M1 (Homo sapiens) (UniProt P11229); assay: Cholinergic receptor muscarinic 1 (CHRM1) small molecule antagonists, cell-based qHTS assay (AID 1963588); note: nearly all actives have a fitted effect of over 40% in size; note: potency is the fitted concentration of half-maximal effect
Summary of the method: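 Compounds were tested at 15 concentrations in three independent runs. Dye-loaded CHRM1-CHO cells were exposed 5 min at room temperature before stimulation by acetylcholine added at 50nM. Intracellular calcium was read kinetically on FDSS for 3 min.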

| Compound | Potency [1] | Potency [2] | Potency [3] | Potency [4] | Potency [5] | Potency [6] | Potency [7] | Potency [8] | Potency [9] | Potency [10] | Potency [11] | Potency [12] | Potency [13] | Potency [14] | Potency [15] | Potency [16] | Potency [17] | Potency [18] | Potency [19] | Potency [20] |
| --- | --- | --- | --- | --- | --- | --- | --- | --- | --- | --- | --- | --- | --- | --- | --- | --- | --- | --- | --- | --- |
| C[C@H]1O[C@@H](O[C@H]2[C@@H](O)C[C@H](O[C@H]3[C@@H](O)C[C@H](O[C@H]4CC[C@@]5(C)[C@H](CC[C@@H]6[C@@H]5CC[C@]5(C)[C@@H](C7=CC(=O)OC7)CC[C@]65O)C4)O[C@@H]3C)O[C@@H]2C)C[C@H](O)[C@@H]1O | 61.5 nM (active) and 119 nM (active) | inactive | inactive | inactive | inactive | inactive | 46.1 nM (active) and inactive | 0.073 µM (active) | 81.9 nM (active) and 79.3 nM (active) | inactive | inactive | inactive | inactive |  |  |  |  |  |  |  |
| COc1ccc(C(=O)N2CCCC2=O)cc1 | inactive | inactive | inactive | inactive | inactive | inactive | inactive | inactive | inactive |  | inactive | inactive | inactive | inactive | inactive |  |  |  |  |  |
| O=[N+]([O-])c1ccc(Oc2ccc(C(F)(F)F)cc2[N+](=O)[O-])cc1 | 48.6 µM (active) | inactive | inactive | inactive | inactive | inactive | inactive | inactive |  |  |  | inactive | inactive |  |  | inactive | inactive | inactive | inactive |  |
| ClC1=C(Cl)[C@]2(Cl)[C@H]3[C@H]([C@H]4C=C[C@H]3C4)[C@@]1(Cl)C2(Cl)Cl | 19.3 µM (active) | inactive | inactive | inactive | inactive | inactive | inactive | inactive |  | inactive |  | inactive | inactive | inactive |  | inactive | inactive | inactive | inactive | inactive |
| CC1=C(C(=O)Nc2ccccc2)S(=O)(=O)CCO1 | 10.9 µM (active) | inactive | inactive | inactive | inactive | inactive | inactive | inactive |  | inactive |  | inactive |  | 28.9 µM (active) | inactive | inactive | inactive | inactive | inactive | inactive |
| CC(C)(C)c1cc(O)ccc1O | 24.3 µM (active) and 30.6 µM (active) | inactive | inactive | inactive | inactive | inactive | inactive | inactive | inactive | inactive |  |  | inactive |  | inactive | inactive | inactive | inactive | inactive | inactive |
| O=C(O)c1ccc2[nH]cc(CCCCN3CC=C(c4ccccc4)CC3)c2c1 | inactive | inactive | inactive | inactive | inactive | inactive | inactive | inactive | inactive | inactive |  | 0.0084 µM (active) | inactive | inactive |  |  | inactive | inactive |  | inactive |
| Cc1ccc([N+](=O)[O-])[c]2c1[O][Hg]2 | 2.66 µM (active) | 16.9 µM (active) | inactive | inactive | inactive | inactive | 15.8 µM (active) | 15.8 µM (active) | 8.9 µM (active) | 29.8 µM (active) |  | 32.2 µM (active) |  |  |  | 7.29 µM (active) | 23.9 µM (active) | 23.9 µM (active) |  | inactive |
| CC[C@H]1C[C@@H]2C[C@H]3c4[nH]c5ccc(OC)cc5c4CCN(C2)[C@@H]13 | 67.4 µM (active) | inactive | inactive | inactive | inactive | inactive | inactive | inactive |  |  |  | inactive | inactive |  |  | 0.293 µM (active) | inactive |  |  | inactive |
| CC(C)(c1ccccc1)c1ccc(O)cc1 | inactive | inactive | inactive | inactive | inactive | inactive | 45.4 µM (active) and inactive | inactive | inactive | inactive | inactive | inactive | 61.1 µM (active) | inactive |  | 33.2 µM (active) and inactive | 54.5 µM (active) and inactive | inactive |  | inactive |
| OC(c1ccc(Cl)cc1)(c1ccc(Cl)cc1)C(Cl)(Cl)Cl | inactive | inactive | inactive | inactive | inactive | inactive | inactive | inactive | inactive | inactive |  |  |  | inactive |  | inactive | inactive | inactive |  | 26.5 µM (active) |
| CC1COC(Cn2cncn2)(c2ccc(Oc3ccc(Cl)cc3)cc2Cl)O1 (stereo unspecified) | inactive | inactive | inactive | inactive | inactive | inactive | inactive | inactive | inactive | inactive |  | inactive | inactive |  |  | inactive | inactive | inactive |  |  |
| COc1cc(C[C@@H](C)N)c(OC)cc1Br | inactive | inactive | inactive | inactive | inactive | inactive | inactive | inactive |  |  |  | 3.96 µM (active) | inactive | inactive | inactive | inactive |  | inactive | inactive | 17.2 µM (active) |
| OCC(c1ccc(Cl)cc1)c1ccc(Cl)cc1 | inactive | inactive | inactive | inactive | inactive | inactive | inactive | inactive | inactive |  |  | inactive | inactive | inactive |  | 7.48 µM (active) |  | inactive |  | 42.1 µM (active) |
| OC(Cc1ccccc1Cl)(Cn1[nH]cnc1=S)C1(Cl)CC1 (stereo unspecified) | 10.9 µM (active) | inactive | inactive | inactive | inactive | inactive | inactive | inactive | inactive | inactive |  | inactive | inactive |  | inactive |  | 38.9 µM (active) | inactive | inactive | inactive |
| CC(C)[C@@H](C(=O)O[C@@H](C#N)c1cccc(Oc2ccccc2)c1)c1ccc(Cl)cc1 | inactive | inactive | inactive | inactive | inactive | inactive | inactive | inactive | inactive | inactive | inactive | inactive | inactive | inactive |  | inactive | inactive | inactive | inactive | inactive |
